Laboratory results as given in PubChem BioAssay (NCATS).
Records with an inconclusive call do not appear. The source made the active and inactive calls. Calls follow the shape of the dose curve; as a rule, active = well fitted cell-killing curve with a large enough effect; inconclusive = small, poorly fitted or top-dose-only effect, or effect the other way; inactive = no such curve, though single readings can be large or run the other way.

Experiment: Quantitative High-Throughput drug screen in 47 multiple myeloma cell lines against the NCATS MIPE library collection: PE2_PLB cell viability assay (AID 1919869); also: nearly all actives have a fitted effect of over 35% in size
Details: PE2_PLB myeloma cells viability, ATP luminescence, 48 h; series mostly up to 45.8 µM
Text: PI: Beverly A. Mock Ph.D.
Laboratory of Cancer Biology and Genetics,
Center for Cancer Research, National Cancer Institute,
National Institute of Health, Bethesda, Maryland
Drug resistance and disease progression are common in multiple myeloma (MM) patients, underscoring the need for new therapeutic combinations. […] We hypothesized that effective combinations would reduce MYC expression and enhance p16 activity. […] These preclinical data identify potentially useful drug combinations for evaluation in drug-resistant MM and reveal potential mechanisms of combined drug sensitivity.
Described herein is the primary MIPE qHTS used to cherrypick compounds. Validated compounds were then further tested for potential synergistic activiy.
[1] Peat TJ, Gaikwad SM, Dubois W, Gyabaah-Kessie N, Zhang S, Gorjifard S, Phyo Z, Andres M, Hughitt VK, Simpson RM, Miller MA, Girvin AT, Taylor A, Williams D, D'Antonio N, Zhang Y, Rajagopalan A, Flietner E, Wilson K, Zhang X, Shinn P, Klumpp-Thomas C, McKnight C, Itkin Z, Chen L, Kazandijian D, Zhang J, Michalowski AM, Simmons JK, Keats J, Thomas CJ, Mock BA. Drug combinations identified by high-throughput screening promote cell cycle transition and upregulate Smad pathways in myeloma. Cancer Lett. 2023 Aug 1;568:216284. doi: 10.1016/j.canlet.2023.216284. Epub 2023 Jun 24. PMID: 37356470; PMCID: PMC10408729.
SEQUENCE No. (e.g., 1, 2, 3, etc.); […] (e.g., Cells, Incubation, Reagent, etc.); VALUE and DESCRIPTION.
1; Cells; 5 uL; white, solid bottom 1536-well Greiner assay plate.
2; Compounds; 23 nL; Kalypsis pin tool (Wako USA) equipped with a 1536-well pin head to transfer to the assay plates.
3; Incubation; 48 hours; 37C incubation.
4; Reagent;5uL; CellTiter Glo (Promega).
5; Detector; 425V; Luminescence; Viewlux PerkinElmer.
NOTES (numbers refer to Sequence numbers above)
1. The cell-based screening methods employed in this study were like those previously published. Briefly, the corresponding myeloma cell lines were screened in 1,536-well plates with 500 cells, 5-uL per well for inhibition of cell viability (assessed by measuring ATP levels with CellTiterGlo).
2. NCATS MIPE 4.0 library of approved and investigational drugs were added using the Kalypsis pin tool. Wells treated with DMSO only for 100% viability and media only for 0% viability were used as controls.
3. The assay plates were covered and incubated for 48 hours in a 37C, 5% CO2 incubator with controlled humidity.
4. After 48 hours, CellTilter-GloTM luminescent substrate mix (Promega) reagent was added to the assay plate and plates we incubated for 5 min at room temperature.
5. Signal was measured as median relative luminescence units on a ViewLux (PerkinElmer) multiplate reader.
[1] Heske CM, Davis MI, Baumgart JT, Wilson K, Gormally MV, Chen L, Zhang X, Ceribelli M, Duveau DY, Guha R, Ferrer M, Arnaldez FI, Ji J, Tran HL, Zhang Y, Mendoza A, Helman LJ, Thomas CJ. Matrix Screen Identifies Synergistic Combination of PARP Inhibitors and Nicotinamide Phosphoribosyltransferase (NAMPT) Inhibitors in Ewing Sarcoma. Clin Cancer Res. 2017 Dec 1;23(23):7301-7311. doi: 10.1158/1078-0432.CCR-17-1121. Epub 2017 Sep 12. PMID: 28899971; PMCID: PMC6636827.
Potency is read from the fitted curve at half-maximal effect.

| SMILES | Potency |
| --- | --- |
| Cc1sc2c(c1C)C(c1ccc(Cl)cc1)=N[C@@H](CC(=O)OC(C)(C)C)c1nnc(C)n1-2 | 1.18 µM (active) |
| Fc1ccc(C(OCCN2CCN(CCCc3ccccc3)CC2)c2ccc(F)cc2)cc1 | 13.2 µM (active) |
| CNC(=O)N1N=C(c2ccc(N)cc2)c2cc3c(cc2CC1C)OCO3 (configuration not stated) | 7.43 µM (active) |
| NCC1(CC(=O)O)CCCCC1 | inactive |
| C#CCN(C)[C@H](C)Cc1ccccc1 | inactive |
| C=C(C)[C@H]1Cc2c(ccc3c2O[C@@H]2COc4cc(OC)c(OC)cc4[C@@H]2C3=O)O1 | 0.372 µM (active) |
| C[C@@H]1[C@@H](CC(C[C@H]2O[C@@H]3O[C@]4(C)CC[C@@H]5[C@H](C)CC[C@@H]([C@H]2C)[C@@]35OO4)C[S+](=O)([O-])c2ccc(COC(=O)N(C)C)cc2)O[C@@H]2O[C@]3(C)CC[C@H]4[C@H](C)CC[C@@H]1[C@@]24OO3 (some centres not stated) | 0.264 µM (active) |
| Cn1c(CCCC(=O)O)nc2cc(N(CCCl)CCCl)ccc21 | 8.33 µM (active) |
| Cc1cccc(C)c1NC(=O)CN1CCCC1=O | inactive |
| N[C@@H](Cc1ccc(N(CCCl)CCCl)cc1)C(=O)O | 3.32 µM (active) |
| CC1=C2C[C@@H]3[C@@H](CC=C4C[C@@H](O)CC[C@@]43C)[C@@H]2CC[C@]12O[C@H]1C[C@H](C)CN[C@H]1[C@H]2C | inactive |
| COC[C@H]1OC(=O)c2coc3c2[C@@]1(C)C1=C(C3=O)C2CCC(=O)[C@@]2(C)C[C@H]1OC(C)=O (some centres not stated) | 1.66 µM (active) |
| Cn1cc(C2=C(c3cn(C4CCN(Cc5ccccn5)CC4)c4ccccc34)C(=O)NC2=O)c2ccccc21 | 8.33 µM (active) |
| CN1CCN(C(=O)O[C@H]2c3nccnc3C(=O)N2c2ccc(Cl)cn2)CC1 | inactive |
| C[C@@H]1[C@@H](C(=O)C[C@H]2O[C@@H]3O[C@]4(C)CC[C@@H]5[C@H](C)CC[C@@H]([C@H]2C)[C@@]35OO4)O[C@@H]2O[C@]3(C)CC[C@H]4[C@H](C)CC[C@@H]1[C@@]24OO3 | 0.264 µM (active) |
| Cc1cc(SCc2sc(-c3ccc(C(F)(F)F)c(F)c3)nc2C)ccc1OCC(=O)O | 26.4 µM (active) |
| COc1ccc(C(=O)c2c(C)n(CCN3CCOCC3)c3ccccc23)cc1 | inactive |
| C[C@@H]1O[C@@H](O[C@H]2C[C@@H](O)[C@]3(CO)[C@H]4[C@H](O)C[C@]5(C)[C@@H](C6=CC(=O)OC6)CC[C@]5(O)[C@@H]4CC[C@]3(O)C2)[C@H](O)[C@H](O)[C@H]1O | 0.0332 µM (active) |
| CCCC(C)(COC(N)=O)COC(=O)NC(C)C (configuration not stated) | inactive |
| CNCC(O)c1ccc(O)cc1 (configuration not stated) | inactive |
| CNC(=O)c1ccc(N2C(=S)N(c3ccc(C#N)c(C(F)(F)F)c3)C(=O)C23CCC3)cc1F | 9.35 µM (active) |
| CN(C)[C@@H]1C(=O)C(C(N)=O)=C(O)[C@@]2(O)C(=O)C3=C(O)c4c(O)cccc4[C@@](C)(O)[C@H]3C[C@@H]12 | inactive |
| CN(C)CCc1ccc(O)cc1 | 9.35 µM (active) |
| CC(O)(CS(=O)(=O)c1ccc(F)cc1)C(=O)Nc1ccc(C#N)c(C(F)(F)F)c1 (configuration not stated) | 0.418 µM (active) |
| O=C1CC[C@@]2(O)[C@H]3Cc4ccc(O)c5c4[C@@]2(CCN3CC2CC2)[C@H]1O5 | inactive |
| CC(C)CC(N(C)C)C1(c2ccc(Cl)cc2)CCC1 (configuration not stated) | inactive |
| COc1ccc(C(CN(C)C)C2(O)CCCCC2)cc1 (configuration not stated) | inactive |
